Vaccinia Venus: qHTS for Stage-Specific Inhibitors of Vaccinia Orthopoxvirus: Venus Reporter Primary qHTS. Vaccinia virus Venus reporter expression, fluorescence. Potency, µM (doses to about 36.5 µM), usual class: inhibitors. AID 720580, 2013. 330,000 tested, 0.46% active; calls by dose curve; tested in A549 cells; also: nearly all actives have a fitted effect of over 30% in size
AmpC inh detg: qHTS Inhibitors of AmpC Beta-Lactamase (assay with detergent). P00811. 370,000 tested, 0.041% active. AmpC hydrolysis of nitrocefin, absorbance 480 nm, 0.01% Triton. Potency, µM (doses to about 114 µM), actives largely listed as inhibitors; also: nearly all actives have a fitted effect of over 25% in size
Target sequence (P00811 whole entry, looked up): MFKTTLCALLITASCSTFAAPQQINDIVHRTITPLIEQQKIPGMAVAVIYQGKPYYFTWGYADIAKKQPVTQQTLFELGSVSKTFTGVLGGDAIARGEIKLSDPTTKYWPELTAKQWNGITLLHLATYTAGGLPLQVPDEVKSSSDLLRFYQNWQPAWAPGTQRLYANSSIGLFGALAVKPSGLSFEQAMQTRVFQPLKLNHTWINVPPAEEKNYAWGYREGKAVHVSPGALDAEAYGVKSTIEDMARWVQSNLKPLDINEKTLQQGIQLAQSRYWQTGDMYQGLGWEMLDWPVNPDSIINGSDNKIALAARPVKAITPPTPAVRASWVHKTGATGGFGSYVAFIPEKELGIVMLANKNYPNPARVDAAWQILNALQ
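AmpC (5.3 nM in the dispensed reagent) in 20 mM phosphate pH 7.0 with 0.01% (detergent screen) or 0.0001% Triton X-100 was preincubated with compounds for 15 min at room temperature. Nitrocefin was then added from an 800 uM solution, and hydrolysis was followed at 480 nm.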
AmpC inh no detg: qHTS Inhibitors of AmpC Beta-Lactamase (assay without detergent) | AmpC nitrocefin hydrolysis, absorbance 480 nm, 0.0001% Triton | P00811 | Potency, µM (doses to about 57.1 µM), hits mostly inhibitors | 330,000 tested, 0.52% active; also: nearly all actives have a fitted effect of over 20% in size
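AmpC (5.3 nM in the dispensed reagent) in 20 mM phosphate pH 7.0 with 0.01% (detergent screen) or 0.0001% Triton X-100 was preincubated with compounds for 15 min at room temperature. Nitrocefin was then added from an 800 uM solution, and hydrolysis was followed at 480 nm.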
VACV mCherry inh: qHTS for Stage-Specific Inhibitors of Vaccinia Orthopoxvirus: mCherry Reporter Primary qHTS | Vaccinia virus mCherry reporter infection, fluorescence | Potency, µM (highest dose often 36.5 µM), hits mostly inhibitors | 310,000 tested, 0.63% active | AID 720579, 2013; calls by dose curve; tested in A549 cells; also: nearly all actives have a fitted effect of over 35% in size
Numbers stand for hits; - = inactive; ? = inconclusive; . = no result shown; ! = not active in a repeat; [ ] = another dose, or the depositor's remark. Rows were chosen to be rich in hits. Some 1.1% of all compounds tested hit in one or more screens of this group. Unless noted, calls follow the shape of the dose curve; as a rule, active = well fitted curve in the direction sought with a large enough effect; inconclusive = small, poorly fitted or top-dose-only effect, or another doubt; inactive = no such curve, though single readings can be large; an effect the other way counts as inactive or inconclusive.

SMILES	Vaccinia Venus	AmpC inh detg	AmpC inh no detg	VACV mCherry inh
Fc1ccc(N2CCN(c3ncnc4nc[nH]c34)CC2)cc1	-	?	20µM	?
c1nc(N2CCCCCC2)c2[nH]cnc2n1	-	?	.	?
COc1ccc(N=C2NC(=O)/C(=C/c3ccco3)S2)cc1	.	-	11µM	.
CCn1c(-c2ccccc2F)nc2cc(C(=O)N3CCCC(CO)C3)cc(NC(C)=O)c21 (stereo not drawn)	-	.	.	-
Oc1ccc(Br)cc1/C=N/NC(=S)NCCc1ccccc1	-	-	-	1µM
N#CC1=C(N)Oc2cc(N)ccc2C1c1ccc(Cl)cc1 (stereo not drawn)	-	-	11.2µM	?
Cc1ccc(C(CC(=O)c2ccc(Cl)cc2)C(=O)O)cc1 (stereo not drawn)	-	-	-	-
OC1(c2cccnc2)CCN(Cc2ccc3c(c2)CN(Cc2ccc4nsnc4c2)CCO3)CC1	-	.	.	-
COc1ccc(-c2nc3cc(C)ccc3cc2CN(C(=O)c2csc(C)n2)C2CC2)cc1OC	-	.	.	-
COc1ccc(/C=C2\CN(Cc3ccccc3)C/C(=C\c3ccc(OC)c(O)c3)C2=O)cc1O	?	-	-	7.9µM
CCOC(=O)c1c(C)[nH]c(=S)c(C#N)c1-c1ccc(Cl)cc1	-	-	28µM	-
CO[C@H]1[C@H](NC(=O)c2ccco2)c2ccccc2C12CCN(Cc1cc(Cl)ccc1O)CC2	-	.	.	?
CCC1CN(CCC(=O)N2CCCN(C(=O)c3ccco3)CC2)Cc2cc(OC)ccc2O1 (stereo not drawn)	-	.	.	-
CCN(CC)Cc1cc(Nc2c3ccccc3nc3c4ccccc4n(C)c23)cc(CN(CC)CC)c1O	11.2µM	.	.	-
Cc1onc(-c2c(F)cccc2Cl)c1C(=O)N[C@@H]1C(=O)N2C(C(=O)O)C(C)(C)S[C@H]12 (stereo partly drawn)	-	2.5µM	.	-
Cc1cc(NCCCn2ccnc2)n2ncc(-c3ccc(Cl)cc3)c2n1	?	-	-	13µM
C[C@@H]1CN(Cc2ccc3c(c2)CN(Cc2cccn2-c2ccccn2)CCO3)C[C@H](C)O1	-	.	.	-
COc1cc2c(cc1NC(=O)CSc1ccccc1)oc1ccccc12	.	-	-	.
Cc1ncc2c(c1CNS(=O)(=O)N(C)C)CCN(C(=O)c1[nH]c3ccc(Cl)cc3c1C)C2	-	.	.	-
OC(CN1C2=NCCN2c2ccccc21)c1ccc2c(c1)OCO2 (stereo not drawn)	11µM	?	-	-[1.46 µM]
CCCC[C@@H](CNC)NC[C@H](Cc1ccc(O)cc1)NCCc1ccc(OCC)cc1	12.6µM	?	-	?
CCOC(=O)N/N=C/c1ccc(N(CC)CC)cc1O	?	-	-	?
COc1cc(C2C(C#N)=C(N)Oc3c2ccc2ccccc32)ccc1OCC(=O)Nc1ccc(C)cc1 (stereo not drawn)	-	-	-	?
O=C(N/N=C(\c1ccccc1)c1ccccn1)c1ccccc1Cl	?	-	-	2.51µM
NC(Cc1ccc(C(F)(F)F)cc1)c1csc(NC(=O)Nc2ccccc2)n1 (stereo not drawn)	10µM	.	.	?
SMILES	Vaccinia Venus	AmpC inh detg	AmpC inh no detg	VACV mCherry inh
Cc1cccc(N=C2NC(=O)/C(=C/C=C/c3ccco3)S2)c1C	-	-	32µM	-
Cc1ccn2cc(CNC(=O)c3cccs3)nc2c1	-	?	3.55µM	-
COc1ccc(Nc2nc(N3CCCC3)c3ccccc3n2)cc1	10µM	-	-	8.9µM
CCOC(=O)C1(C(=O)OCC)CC1c1ccccc1 (stereo not drawn)	-	-	4.47µM	.
CC(O)[C@H]1CN=C(N)N1CCc1cc(C(F)(F)F)cc(C(F)(F)F)c1 (stereo partly drawn)	-	-	-	-
COc1cccc(CNC(=O)c2c(OC)cc(=O)n3c2CCN(C(=O)c2ccc(C)cc2C)CC3)c1	-	.	.	-
CCOC(=O)/C=C/C(=O)Nc1ccc(S(=O)(=O)N2CCc3ccccc32)cc1	.	-	16µM	.
COC(=O)C1CCN(Cc2ccc3c(c2)CN(C(=O)C2Cc4ccccc4O2)CCO3)CC1 (stereo not drawn)	-	.	.	-
C/C(=N\NC(=O)c1cccc(Br)c1)c1ccccn1	?	-	-	?
Cc1ccccc1N1C(=O)CC(Nc2ccc3c(c2)OCO3)C1=O (stereo not drawn)	.	-	-	.
CCCC1=C/C(=C/c2ccc(-c3ccccc3OC)o2)C(=O)O1	-	?	32µM	-
Cc1ccc(NC(=O)C2COc3ccccc3O2)cc1 (stereo not drawn)	.	-	-	.
O=C(OC(C(=O)N1CCOCC1)c1ccccc1)c1c2c(nc3ccccc13)CCCC2 (stereo not drawn)	-	.	.	-
COc1cc(/C=C(/C#N)c2ccc(F)cc2)ccc1Oc1ccc([N+](=O)[O-])cn1	-	-	28.2µM	-
CCCCCN=C(N)N/N=C/c1c[nH]c2ccc(OC)cc12	11µM!	.	.	?
O=S(=O)(Nc1nc2ccccc2nc1Nc1cccc(S(=O)(=O)N2CCCCC2)c1)c1ccccc1	?	-	?	11.2µM
CCc1nc(Nc2ccc(N3CCN(C(C)=O)CC3)cc2)c2oc3ccccc3c2n1	-	35µM	-	-
O=C(c1cccc(F)c1F)N1CCOc2ccc(CN3CCC(Oc4cccnc4)CC3)cc2C1	-	.	.	-
O=[N+]([O-])c1ccc(/C=N/Nc2ccnc3cc(Cl)ccc23)o1	?	-	-	16µM
Cc1ccn2c(Nc3ccccc3)c(-c3ccccn3)nc2c1	-	?	-	2.2µM
COc1ccc(C[C@H]2CN3C(=NC[C@@H]3Cc3ccccc3)N2CCNC(=O)c2ccc(C)c(Br)c2)cc1	13µM	-	-	?
COc1cc(=O)n2c(c1C(=O)NC(C)c1ccco1)CCN(Cc1ccnc3ccccc13)CC2 (stereo not drawn)	-	.	.	-
CC1(C2CCN(Cc3c[nH]c4ccccc34)CC2)NC(=O)N(CCN2CCOCC2)C1=O (stereo not drawn)	-	.	.	-
COc1ccc(C(=O)Nc2cc(C)c3c(=O)oc4ccccc4c3n2)cc1	-	?	8.9µM	-
CCn1ncc(Br)c1C(=O)NC(C)c1ccccc1 (stereo not drawn)	.	-	-	.
COCCN=c1scc(-c2ccccc2)n1/N=C/c1c[nH]c2ccccc12	.	-	-	.
CCCn1nc([N+](=O)[O-])c(C(C#N)c2nc3ccccc3s2)c(Cl)c1=O (stereo not drawn)	.	-	14.1µM	.
